This is a sample that favours compounds with a hit; in the whole collection about 4% have one here.
FAS-TE inh: FAS thioesterase domain inhibitors, primary screen, biochemical, fluorescence intensity, uHTS | recombinant FAS-TE, OMFH fluorogenic substrate, fluorescence endpoint | inhibition, % at 15 µM | 360,000 tested, 0.67% active | AID 602261, 2012;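 active means compounds whose normalised, plate-corrected inhibition of enzyme fluorescence in the single-dose primary screen is 50% or more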;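 further: 0% = DMSO with enzyme and 100% = substrate without enzyme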
Target sequence (P49327 whole entry, looked up, the tested form may be a part): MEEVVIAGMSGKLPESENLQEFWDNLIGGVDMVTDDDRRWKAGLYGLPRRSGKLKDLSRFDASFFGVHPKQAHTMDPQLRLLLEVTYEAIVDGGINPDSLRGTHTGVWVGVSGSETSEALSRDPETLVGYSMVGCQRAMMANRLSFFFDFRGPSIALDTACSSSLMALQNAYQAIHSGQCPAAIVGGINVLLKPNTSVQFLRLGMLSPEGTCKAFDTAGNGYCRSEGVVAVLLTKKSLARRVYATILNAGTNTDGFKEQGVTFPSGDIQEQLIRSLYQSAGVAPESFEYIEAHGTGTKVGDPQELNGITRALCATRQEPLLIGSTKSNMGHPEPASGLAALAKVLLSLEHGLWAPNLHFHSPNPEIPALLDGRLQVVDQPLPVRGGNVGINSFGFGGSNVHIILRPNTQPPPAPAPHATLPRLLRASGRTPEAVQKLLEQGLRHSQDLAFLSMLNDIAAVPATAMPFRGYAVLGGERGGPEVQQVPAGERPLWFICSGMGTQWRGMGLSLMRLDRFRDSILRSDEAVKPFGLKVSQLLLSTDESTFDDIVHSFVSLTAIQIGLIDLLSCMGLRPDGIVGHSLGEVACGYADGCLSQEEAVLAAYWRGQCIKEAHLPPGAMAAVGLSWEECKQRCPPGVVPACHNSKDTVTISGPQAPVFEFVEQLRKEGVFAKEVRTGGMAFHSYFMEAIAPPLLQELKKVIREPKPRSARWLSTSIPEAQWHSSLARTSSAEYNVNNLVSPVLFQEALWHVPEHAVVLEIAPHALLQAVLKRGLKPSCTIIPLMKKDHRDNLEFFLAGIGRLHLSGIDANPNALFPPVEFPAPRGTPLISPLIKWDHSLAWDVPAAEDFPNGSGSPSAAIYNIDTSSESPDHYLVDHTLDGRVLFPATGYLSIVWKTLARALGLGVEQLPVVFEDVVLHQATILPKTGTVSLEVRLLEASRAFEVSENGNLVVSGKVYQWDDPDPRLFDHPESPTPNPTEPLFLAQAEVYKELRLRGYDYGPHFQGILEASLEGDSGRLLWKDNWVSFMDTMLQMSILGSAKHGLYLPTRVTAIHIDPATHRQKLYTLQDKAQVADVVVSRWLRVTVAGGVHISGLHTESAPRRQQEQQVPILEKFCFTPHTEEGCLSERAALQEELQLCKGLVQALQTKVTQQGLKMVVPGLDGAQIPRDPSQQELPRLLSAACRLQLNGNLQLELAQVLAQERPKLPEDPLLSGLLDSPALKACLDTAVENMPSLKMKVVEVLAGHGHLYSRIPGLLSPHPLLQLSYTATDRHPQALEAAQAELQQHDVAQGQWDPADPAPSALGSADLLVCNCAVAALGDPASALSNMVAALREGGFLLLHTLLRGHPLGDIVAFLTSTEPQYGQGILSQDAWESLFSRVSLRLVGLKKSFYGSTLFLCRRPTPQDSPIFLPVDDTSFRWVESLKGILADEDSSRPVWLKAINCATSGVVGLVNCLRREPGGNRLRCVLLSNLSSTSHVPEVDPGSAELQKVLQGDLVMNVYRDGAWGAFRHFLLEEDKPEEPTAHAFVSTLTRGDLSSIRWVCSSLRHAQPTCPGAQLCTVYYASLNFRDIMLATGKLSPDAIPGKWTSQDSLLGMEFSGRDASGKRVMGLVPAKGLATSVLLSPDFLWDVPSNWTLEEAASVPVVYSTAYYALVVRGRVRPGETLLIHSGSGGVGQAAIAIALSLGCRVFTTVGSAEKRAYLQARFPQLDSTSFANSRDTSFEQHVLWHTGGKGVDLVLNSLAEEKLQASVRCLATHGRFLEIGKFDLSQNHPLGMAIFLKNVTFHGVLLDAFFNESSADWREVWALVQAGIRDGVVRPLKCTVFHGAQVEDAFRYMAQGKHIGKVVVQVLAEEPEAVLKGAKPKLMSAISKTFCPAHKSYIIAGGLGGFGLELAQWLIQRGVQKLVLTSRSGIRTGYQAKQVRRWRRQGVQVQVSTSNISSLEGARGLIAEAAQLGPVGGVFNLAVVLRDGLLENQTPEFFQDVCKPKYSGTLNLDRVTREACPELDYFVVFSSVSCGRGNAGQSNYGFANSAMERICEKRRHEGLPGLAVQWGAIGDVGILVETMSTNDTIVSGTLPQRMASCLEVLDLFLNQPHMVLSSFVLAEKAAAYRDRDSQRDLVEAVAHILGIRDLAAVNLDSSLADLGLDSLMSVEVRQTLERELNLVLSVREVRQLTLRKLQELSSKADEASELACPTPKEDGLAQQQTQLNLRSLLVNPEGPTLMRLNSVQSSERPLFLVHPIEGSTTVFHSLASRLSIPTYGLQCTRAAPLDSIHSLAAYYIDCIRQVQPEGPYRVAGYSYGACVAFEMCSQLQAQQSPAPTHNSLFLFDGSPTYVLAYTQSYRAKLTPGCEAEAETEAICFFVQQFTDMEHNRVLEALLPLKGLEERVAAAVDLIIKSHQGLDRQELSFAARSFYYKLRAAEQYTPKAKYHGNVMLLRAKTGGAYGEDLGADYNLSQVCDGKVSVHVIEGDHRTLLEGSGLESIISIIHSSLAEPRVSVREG
ADAM17 inh: ADAM17 inhibitors, primary screen, biochemical, QFRET. inhibition, % at 6.95 µM. Disintegrin and metalloproteinase domain-containing protein 17 (Homo sapiens), P78536. 370,000 tested, 0.83% active. recombinant ADAM17, EDANS/DABCYL FRET peptide cleavage;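 active means inhibition above the mean of compounds lying between control limits plus 3 SD, set per campaign, cut at about 8.5% in these data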;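 further: 0% = DMSO-only wells as the low control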
aDG glyco up: activators of alpha-DG glycosylation, primary screen, uHTS, Pro5-aDG cells, AlphaScreen | AID 624168, 2012 | activation, % at 10 µM | alpha-DG glycosylation AlphaScreen (IIH6); 0% Pro5, 100% B10-LARGE cell signal | 360,000 tested, 0.22% active;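 active means activation of at least 8% versus controls, or a plate z-score of at least 8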;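 further: Pro5 are CHO cells carrying HIG-tagged alpha-DG that lacks glycosylation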
GRIN3A LBD mod: binders of NR3A ligand-binding domain, primary screen, biophysical, differential scanning fluorimetry, uHTS; Glutamate receptor ionotropic, NMDA 3A (GRIN3A) ligand-binding domain; NR3A LBD differential scanning fluorimetry, Tm shift; 0% = protein alone, 100% = glycine-bound protein; Tm shift relative to glycine control, % at 25 µM; 340,000 tested, 2.5% active; AID 1259313, 2017;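 active means melting temperature shift of at least 10% of the positive control shift, at one fixed dose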
ADAM10 inh: human ADAM10 inhibitors, primary screen, biochemical, QFRET, HTS; recombinant ADAM10, EDANS/DABCYL FRET peptide cleavage, 3 h; inhibition, % at 7 µM; 370,000 tested, 0.62% active;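 active means inhibition above a per-campaign cutoff equal to the mean of compounds falling between control-based bounds plus 3 SD, cut at about 20% in these data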;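 further: 0% = DMSO wells while the 100% control is not disclosed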
The depositor's hits bear a star; · = not tested or not shown.

SMILES	FAS-TE inh	ADAM17 inh	aDG glyco up	GRIN3A LBD mod	ADAM10 inh
CC(=O)c1cc2c(cc1NC(=O)CN1Cc3ccccc3C1=O)OCO2	-3.4	-1.9	0.1	12.5*	-17.1
COc1ccc(S(=O)(=O)N(C)C[C@H]2OCCCC[C@H](C)Oc3ccc(NC(=O)Nc4ccc(F)cc4)cc3C(=O)N([C@H](C)CO)C[C@H]2C)cc1	31.9	6.9	-0.1	·	13.5
O=C(Nc1cccc(NC(=O)c2ccco2)c1)c1ccccc1	-1.3	0.7	0.0	-3.1	6.2
Cc1ccc(C(=O)N/C(=C\c2ccccc2)C(=O)NCC2CCCO2)cc1 (configuration not stated)	-11.7	-0.6	-0.1	0.4	-8.6
Cc1ccc(C)c(S(=O)(=O)Nc2cc(SCC(=O)O)c(O)c3ccccc23)c1	29.8	·	8.5*	-11.3	·
CCN(CC)CCNC(=O)C(Oc1ccccc1)Oc1ccccc1	-5.1	-4.5	0.0	30.7*	-3.9
Cc1cc(C)c2nc(N3CCN(C(=O)c4ccco4)CC3)sc2c1	5.0	2.4	0.2	1.3	-0.1
N#CCC(=O)Nc1ccc(C(=O)NCCc2c[nH]c3ccccc23)cc1	-0.5	-1.1	-0.2	18.4*	-3.5
Cc1cccc(C)c1NC(=O)CNC(=O)Cc1c[nH]c2ccccc12	-4.5	-3.7	-0.2	-1.6	1.6
Clc1ccc(-c2nnc(Sc3nc4ccccc4o3)c3ccccc23)cc1	28.6	-2.1	0.4	1.3	-6.1
Cc1ccc(C(=O)CSc2nn3c(=O)c(C(C)(C)C)nnc3s2)cc1	-8.4	-2.9	-0.1	-3.1	0.3
CCOc1ccc(NC(=O)Cn2nnc(-c3ccccc3NC(=O)c3cccs3)n2)cc1	-5.0	-1.2	0.1	15.0*	6.4
COc1ccc(-c2oc3ccc(-c4ccc(OC)nc4)cc3c2C#CC2(O)CCCCC2)cc1	30.6	-13.1	-0.1	-6.5	-74.0
Nc1ccc(C(=O)N/N=C/c2ccc(N3CCOCC3)s2)cc1	-3.6	-9.9	-0.2	11.4*	-35.8
Cc1ccc(-c2n[nH]c(S(C)(=O)=O)c2C#N)cc1	-3.8	-4.7	-0.2	23.1*	-4.4
COc1ccc(N2C(=O)c3ccccc3NC2(C)C)cc1	-0.2	-15.7	-0.3	-109.1	-41.9
O=C(Nc1ccc(NC(=O)c2cc3ccccc3o2)cc1)c1ccco1	3.8	-3.7	0.2	25.8*	-25.3
O=C(Nc1cccc(NC(=O)c2nccc3ccccc23)c1)c1ccco1	6.4	3.8	-0.1	19.0*	8.7
c1ccc(CSc2ccc(-c3cccs3)nn2)cc1	12.1	-0.5	0.4	19.1*	3.7
Cc1cccc2cc(CN(CCN(C)C)C(=S)Nc3ccccc3)c(=O)[nH]c12	-5.6	-4.6	-0.2	2.7	-5.3
CCc1nc2ccc(C(=O)NCCCN3CCN(c4ccc(F)cc4)CC3)cc2nc1CC	3.7	-2.9	0.1	-0.7	0.7
Oc1ccccc1/C=N/NC(=S)NCCc1ccccc1	17.3	-6.1	0.6	27.7*	-16.0
COc1ccc(CCC(=O)Nc2cc(Cl)ccc2N2CCN(C)CC2)cc1	·	-4.1	·	2.4	9.4
Cc1ccc(Cl)cc1NC(=O)Nc1cccs1	-8.3	-3.9	1.9	19.7*	-14.8
COc1ccc(-c2csc(C(O)(c3ccccc3)C(F)(F)F)n2)cn1 (configuration not stated)	18.1	3.2	0.3	·	4.7
SMILES	FAS-TE inh	ADAM17 inh	aDG glyco up	GRIN3A LBD mod	ADAM10 inh
Cc1c(C(=O)NC(=S)NCC(C)C)oc2ccccc12	-4.7	-5.0	0.1	17.9*	-1.9
Nc1ccc(S(=O)(=O)Nc2nccc(/C=C/c3ccccc3F)n2)cc1	-3.3	0.9	0.6	-0.2	-3.6
Nc1nnc(-c2cn(-c3ccccc3)nc2-c2ccc(Cl)cc2)o1	1.1	-2.9	-0.1	24.9*	-2.7
O=C(Nc1cccc(Cl)c1)Nc1ccc2c(c1)C(=O)OC2	-3.1	2.5	0.4	30.7*	2.1
Oc1ccccc1C=NNC(=S)Nc1ccc(F)cc1	9.1	-7.2	1.7	14.3*	-43.8
O=C(Cn1c(-c2ccccc2)noc1=O)NCc1ccccc1	-4.8	8.2	0.2	12.7*	8.2
CCOc1ccc(-c2c(C(=O)N/N=C/c3ccsc3)nnn2-c2nonc2N)cc1	-3.2	-1.8	0.4	12.7*	5.3
O=C(O)c1cccc(Cn2c(Cl)c(/C=N/NC(=O)c3cc4ccccc4cc3O)sc2=O)c1	1.7	-0.8	0.0	5.4	2.4
Cc1ccc(NC(=O)Nc2nc(-c3ccc(C)s3)cs2)cc1	4.8	-2.2	0.6	24.1*	7.6
CCOc1ccc(NC(=O)Nc2ccc3c(c2)N(C)C(=O)CS3)cc1	4.3	-0.5	0.0	18.4*	-5.3
OCC1(Cc2ccccc2)CCN(Cc2ccccn2)CC1	-2.7	-3.6	0.3	-0.2	-9.3
COCCn1c(=NC(=O)c2cc(Cl)sc2Cl)sc2cc(S(N)(=O)=O)ccc21	-2.6	-5.8	0.2	27.6*	-6.4
O=C(Nc1ccc(-c2nc3ccccc3o2)cc1)c1cc(-n2cnnc2)ccc1Cl	-19.5	-16.4	3.3	-12.1	-54.5
CCc1ccc(NC(=O)C(=O)NNC(=O)c2cccc(OC)c2)cc1	-2.0	1.4	-0.2	-32.4	14.1
O=C(O)C(Cc1ccccc1)N1C(=O)/C(=C/c2ccccc2)SC1=S (configuration not stated)	16.8	1.2	-0.1	11.5*	-5.1
O=C(NCCCc1ccccc1)c1ccccc1	-8.6	-3.5	0.0	-1.4	0.8
COc1ccccc1-c1nnc(SCC(=O)Nc2c(Cl)cccc2Cl)o1	-5.1	-0.4	0.0	-3.4	3.0
O=C(CCCC(=O)OCC(=O)c1cccs1)Nc1ccc(F)cc1	-7.8	-1.6	0.1	-0.1	8.1
CCCn1c(CN(Cc2ccccc2)Cc2ccccc2)nc2c1c(=O)n(C)c(=O)n2C	25.7	·	-0.2	13.5*	·
COCC(=O)Nc1nnc(SCC(=O)N2C(C)CCCC2C)s1 (configuration not stated)	-2.2	2.6	-0.1	5.7	1.3
C#CCN(C[C@@H]1[C@@H](OC(=O)NC2CC2)[C@@H](OC(=O)NC2CC2)Cn2c(=O)n(CCCCCC)c(=O)n21)S(=O)(=O)c1ccc(C)cc1	14.3	3.7	0.3	·	13.0
O=C(Nc1ccc2c(c1)OCO2)N1CCN(c2ccccc2Cl)CC1	4.9	-3.3	0.5	27.4*	-5.3

Screening data as filed in PubChem BioAssay.
